Assay results: PubChem BioAssay AID1159580 (chemical genetic matrix, 2015)
Where “and” joins values, the source holds several entries; their conditions need not be identical. Equal entries are not always repeated. The whole screen tested about 5,500 compounds, of which about 2,000 (36%) were called active. Roughly 18% stayed inconclusive and do not appear here. Rule as the data show it: active = normalized growth mostly below about 0.91 (no sharp cut-off); inconclusive = no clear call, values can overlap the other calls; inactive = mostly above about 0.92. Some of the results follow.

Assay: chemical genetic growth profiling, strain panel (AID 1159580);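 also: tested at 20 µM; growth read once vehicle control cultures reached saturation at 30 °C; 1 = growth at the plate median or of vehicle wells; lower values mean less growth of the strain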
Settings: S. cerevisiae deletion strains, growth OD

Measured: normalized growth

OCC(O)C(O)C(O)CO (stereo unspecified)
inactive: locus YAL021C, strain ccr4, active compounds read low 1.01 | locus YAL026C, strain drs2, active compounds read low 1.02 and 1.01 | locus YAL030W, strain snc1, active compounds read low 1.03 and 0.992 | locus YBL061C, strain skt5, active compounds read low 1.02 and 0.994 | locus YBR009C, strain hhf1, active compounds read low 1.02 and 0.989 | locus YBR021W, strain FUR4, active compounds read low 1.07 | locus YBR023C, strain chs3, active compounds read low 1.03 and 0.999 | locus YBR171W, strain sec66, active compounds read low 1.06 and 0.99 | locus YBR229C, strain ROT2, active compounds read low 0.964 | locus YBR231C, strain swc5, active compounds read low 1.03 and 0.994 | locus YBR279W, strain paf1, active compounds read low 1.01 and 0.998 | locus YCL011C, strain gbp2, active compounds read low 1.03 and 1.01 | locus YCL016C, strain dcc1, active compounds read low 1.03 and 0.99 | locus YCL029C, strain bik1, active compounds read low 0.985 | locus YCL061C, strain MRC1, active compounds read low 1.03 | locus YCL069W, strain vba3, active compounds read low 1.03 and 0.994 | locus YCR088W, strain abp1, active compounds read low 1.02 and 0.991 | locus YDL005C, strain med2, active compounds read low 1.03 and 0.984 | locus YDL035C, strain GPR1, active compounds read low 1.04 | locus YDL040C, strain nat1, active compounds read low 1.02 and 1 | locus YDL074C, strain BRE1, active compounds read low 1.12 | locus YDL101C, strain DUN1, active compounds read low 0.996 | locus YDL134C, strain PPH21, active compounds read low 1.01 | locus YDL185W, strain tfp1, active compounds read low 0.982 | locus YDL192W, strain arf1, active compounds read low 1.02 | locus YDR001C, strain nth1, active compounds read low 1.02 | locus YDR069C, strain doa4, active compounds read low 1.02 and 0.976 | locus YDR101C, strain arx1, active compounds read low 1.05 | locus YDR137W, strain rgp1, active compounds read low 1.09 and 0.983 | locus YDR159W, strain sac3, active compounds read low 1.03 and 1 | locus YDR162C, strain NBP2, active compounds read low 0.971 | locus YDR195W, strain ref2 1.04 and 0.983 | locus YDR297W, strain sur2, active compounds read low 1.02 and 1.01 | locus YDR318W, strain mcm21, active compounds read low 0.992 | locus YDR334W, strain swr1, active compounds read low 1.02 and 1 | locus YDR335W, strain msn5, active compounds read low 1.02 and 0.999 | locus YDR388W, active compounds read low 0.995 | locus YDR392W, strain spt3, active compounds read low 1.02 and 0.998 | locus YDR502C, strain sam2, active compounds read low 0.995 | locus YEL003W, strain gim4, active compounds read low 1.03 and 1 | locus YEL037C, strain rad23, active compounds read low 1.01 and 1 | locus YEL061C, strain CIN8 (second series), active compounds read low 1.03 and 0.998 | locus YEL061C, strain CIN8, active compounds read low 1.01 | locus YER015W, strain faa2, active compounds read low 1.02 and 1 | locus YER016W, strain bim1, active compounds read low 1.03 and 0.982 | locus YER110C, active compounds read low 0.983 | locus YER111C, strain swi4, active compounds read low 1.05 and 0.999 | locus YER155C, strain BEM2 (second series), active compounds read low 1.05 and 0.987 | locus YER155C, strain BEM2, active compounds read low 1 | locus YER167W, strain BCK2, active compounds read low 1.01 | locus YFR010W, strain ubp6, active compounds read low 1.02 and 1 | locus YGL078C, strain dbp3, active compounds read low 1.01 | locus YGL086W, strain mad1, active compounds read low 1.05 | locus YGL167C, strain pmr1, active compounds read low 1.04 and 1 | locus YGL173C, strain kem1, active compounds read low 1.03 and 0.996 | locus YGL227W, strain vid30, active compounds read low 1.02 and 0.98 | locus YGL240W, strain doc1, active compounds read low 1.03 and 1.01 | locus YGL248W, strain PDE1, active compounds read low 0.999 | locus YGL253W, strain hxk2, active compounds read low 1.02 and 1.01 | locus YGR135W, strain pre9, active compounds read low 0.984 | locus YGR229C, strain SMI1, active compounds read low 1.04 | locus YGR252W, strain gcn5, active compounds read low 1.06 | locus YHR013C, strain ard1, active compounds read low 1.04 and 0.994 | locus YHR027C, strain rpn1, active compounds read low 1.03 and 0.991 | locus YHR030C, strain SLT2, active compounds read low 1.03 and 1.02 | locus YHR079C, strain IRE1 (second series), active compounds read low 0.994 | locus YHR079C, strain IRE1, active compounds read low 1.02 and 1.05 | locus YHR094C, strain hxt1, active compounds read low 0.982 | locus YHR129C, strain ARP1, active compounds read low 1.02 | locus YHR142W, strain chs7, active compounds read low 1.04 and 1.02 | locus YHR200W, strain rpn10, active compounds read low 1 | locus YIL066C, strain RNR3, active compounds read low 1.02 | locus YIL073C, strain SPO22, active compounds read low 1.07 | locus YIL125W, strain kgd1, active compounds read low 0.997 | locus YIR030C, strain dcg1, active compounds read low 1 | locus YJL092W, strain hpr5, active compounds read low 1.03 and 1 | locus YJL095W, strain BCK1 (second series), active compounds read low 1.01 and 0.999 | locus YJL095W, strain BCK1, active compounds read low 1.04 and 1.03 | locus YJL115W, strain asf1, active compounds read low 1.04 and 0.983 | locus YJL129C, strain trk1, active compounds read low 1.05 and 0.992 | locus YJL134W, strain LCB3, active compounds read low 0.993 | locus YJL154C, strain vps35, active compounds read low 1.02 and 0.991 | locus YJL164C, strain tpk1, active compounds read low 1.03 and 0.996 | locus YJL166W, strain qcr8, active compounds read low 1.03 and 1.01 | locus YJL168C, strain set2, active compounds read low 0.998 | locus YJL187C, strain SWE1 (second series), active compounds read low 0.995 | locus YJL187C, strain SWE1, active compounds read low 1.04 and 0.996 | locus YJR043C, strain POL32, active compounds read low 1.05 | locus YJR066W, strain TOR1, active compounds read low 0.962 and 0.981 | locus YKL009W, strain mrt4, active compounds read low 1.06 | locus YKL068W, active compounds read low 0.987 | locus YKL085W, strain MDH1 (second series), active compounds read low 1.01 | locus YKL085W, strain MDH1, active compounds read low 1.01 | locus YKL160W, strain elf1, active compounds read low 1.02 and 0.994 | locus YKL190W, strain CNB1, active compounds read low 0.996 | locus YKR001C, strain vps1, active compounds read low 1.02 | locus YKR026C, strain gcn3, active compounds read low 1.03 and 0.989 | locus YKR091W, strain srl3, active compounds read low 1.02 and 0.991 | locus YLL001W, strain dnm1, active compounds read low 1.03 and 1 | locus YLL026W, active compounds read low 1.03 and 0.991 | locus YLL041C, strain sdh2, active compounds read low 1.02 and 0.993 | locus YLR027C, strain aat2, active compounds read low 1.03 and 0.975 | locus YLR039C, strain RIC1, active compounds read low 1.07 | locus YLR058C, strain SHM2, active compounds read low 1 | locus YLR102C, strain apc9, active compounds read low 0.992 | locus YLR113W, strain HOG1, active compounds read low 1.02 and 1.06 | locus YLR221C, strain rsa3, active compounds read low 1.03 and 0.996 | locus YLR258W, strain gsy2, active compounds read low 1.01 and 1 | locus YLR262C, strain YPT6 (second series), active compounds read low 1.05 and 1.02 | locus YLR262C, strain YPT6, active compounds read low 1.02 | locus YLR268W, strain sec22, active compounds read low 1.03 | locus YLR320W, strain mms22, active compounds read low 1.03 and 1.01 | locus YLR330W, strain CHS5, active compounds read low 1.01 | locus YLR342W, strain FKS1 (second series), active compounds read low 1.16 | locus YLR342W, strain FKS1, active compounds read low 1.03 and 0.995 | locus YLR357W, strain rsc2, active compounds read low 1.06 and 0.993 | locus YLR370C, strain arc18, active compounds read low 1.02 and 0.986 | locus YLR371W, strain rom2, active compounds read low 1 | locus YLR384C, strain iki3, active compounds read low 1.03 and 0.966 | locus YLR418C, strain cdc73, active compounds read low 1.05 | locus YML016C, strain PPZ1, active compounds read low 1 | locus YML032C, strain rad52, active compounds read low 0.996 | locus YML120C, strain ndi1, active compounds read low 1.03 and 1 | locus YML124C, strain tub3, active compounds read low 0.99 | locus YMR058W, strain fet3, active compounds read low 1.02 and 1 | locus YMR078C, strain ctf18, active compounds read low 0.998 | locus YMR125W, strain sto1, active compounds read low 1.02 and 1 | locus YMR129W, active compounds read low 1.03 and 0.992 | locus YMR205C, strain PFK2, active compounds read low 1.05 and 0.988 | locus YMR223W, strain ubp8, active compounds read low 1 | locus YMR231W, strain pep5, active compounds read low 1.01 | locus YMR263W, strain SAP30, active compounds read low 1.01 | locus YMR307W, strain GAS1, active compounds read low 1.2 | locus YNL067W, strain RPL9B, active compounds read low 0.991 | locus YNL071W, strain lat1, active compounds read low 1.02 and 1.01 | locus YNL128W, strain TEP1, active compounds read low 1.02 | locus YNL183C, strain NPR1, active compounds read low 0.969 and 0.984 | locus YNL209W, strain ssb2, active compounds read low 1.01 and 0.988 | locus YNL233W, strain BNI4, active compounds read low 1.02 | locus YNL248C, strain rpa49, active compounds read low 1.03 and 1.02 | locus YNL250W, strain rad50, active compounds read low 1 | locus YNL271C, strain bni1, active compounds read low 1.01 | locus YNL298W, strain CLA4, active compounds read low 1.02 | locus YNL307C, strain MCK1, active compounds read low 0.997 | locus YNL322C, strain KRE1 (second series), active compounds read low 1.03 and 0.99 | locus YNL322C, strain KRE1, active compounds read low 1.01 | locus YNR049C, strain mso1, active compounds read low 1.02 and 0.994 | locus YNR052C, strain pop2, active compounds read low 1.01 | locus YOL012C, strain htz1 0.9 | locus YOL147C, strain pex11, active compounds read low 0.994 | locus YOR001W, strain rrp6, active compounds read low 1.01 and 0.998 | locus YOR061W, strain CKA2, active compounds read low 0.989 | locus YOR069W, strain VPS5, active compounds read low 1.01 | locus YOR070C, strain gyp1, active compounds read low 1.01 and 0.994 | locus YOR080W, strain dia2, active compounds read low 1.03 and 0.985 | locus YOR083W, strain WHI5, active compounds read low 1.01 and 0.997 | locus YOR106W, strain vam3, active compounds read low 1.05 and 0.998 | locus YOR136W, strain idh2, active compounds read low 0.992 | locus YOR144C, strain elg1, active compounds read low 0.989 | locus YOR184W, strain ser1, active compounds read low 1 | locus YOR231W, strain MKK1, active compounds read low 1.03 and 1.05 | locus YOR265W, strain rbl2, active compounds read low 1.03 and 0.995 | locus YOR270C, strain vph1, active compounds read low 1.09 and 1.04 | locus YOR290C, strain snf2, active compounds read low 1.04 and 0.997 | locus YOR316C, strain cot1, active compounds read low 0.989 | locus YPL051W, strain arl3, active compounds read low 1.02 and 0.975 | locus YPL078C, strain atp4, active compounds read low 1.02 and 0.992 | locus YPL106C, strain sse1, active compounds read low 1.03 and 0.946 | locus YPL240C, strain hsp82, active compounds read low 1.02 and 0.997 | locus YPL241C, strain CIN2, active compounds read low 0.997 | locus YPL256C, strain CLN2, active compounds read low 0.996 and 1.06 | locus YPR119W, strain clb2, active compounds read low 1 | locus YPR141C, strain kar3, active compounds read low 0.992 | locus YPR163C, strain tif3, active compounds read low 0.995 | locus YPR167C, strain met16, active compounds read low 1 | strain wtn01, active compounds read low 1.04
